Screening data from PubChem BioAssay.
Compounds with a hit are over-represented: about 2.6% of the library has one in this group of screens.
BaF3 tox: parental Ba/F3 viability inhibition as JAK2V617F counter-screen; 220,000 compounds, 1.1% hits; CellTiter-Glo ATP luminescence; inhibition, % at 5.6 µM;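 active means inhibition above a per-campaign cutoff, the mean inhibition of all tested compounds plus 3 SD, cut at about 27% in these data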;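 further: 0% = DMSO wells and 100% = JAK Inhibitor I control wells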
KLF5 inhibitor: inhibitors of KLF5 expression. DLD-1 KLF5 promoter-luciferase reporter, luminescence. inhibition, % at 5 µM. 290,000 compounds, 0.23% hits. AID 1700;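 active means inhibition above a per-plate limit of that plate's mean compound inhibition plus 3 SD, cut at about 60% in these data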;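 further: 0% = DMSO wells and 100% = LY294002 at 200 µM; higher means less KLF5 promoter-driven luciferase light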
Ba/F3 V617F tox: reduce viability of Ba/F3 cells dependent on JAK2V617F | Ba/F3 EpoR-JAK2V617F viability, ATP luminescence | inhibition, % at 5.6 µM | 220,000 compounds, 1.1% hits;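 active means inhibition above the campaign mean plus 3 SD over all tested compounds, cut at about 24% in these data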;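 further: cytokine-independent growth of Ba/F3 cells driven by EpoR plus mutant JAK2; 0% = DMSO-treated cells and 100% = JAK inhibitor I control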
DNA FID counter: displaces DNA intercalator in HCV helicase counter-screen; 290,000 compounds, 0.17% hits; DNA fluorescent intercalator displacement, fluorescence; AID 1845; inhibition, % at 7.9 µM; in the data active means inhibition above about 37%;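 further: 0% = vehicle and 100% = reference compound; higher means more ethidium bromide displaced from hairpin DNA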
GPR7 antag: antagonists of human GPR7 (neuropeptides B/W receptor 1) | GPR7-expressing cells, fluorescence antagonist assay | inhibition, % at 4.4 µM | 290,000 compounds, 1.1% hits; in the data active means inhibition above about 16%, passing the limit was not always enough;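 further: cells stimulated with the agonist NPW; 0% = agonist with vehicle and 100% = vehicle without agonist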
Target sequence (P48145 whole entry, looked up): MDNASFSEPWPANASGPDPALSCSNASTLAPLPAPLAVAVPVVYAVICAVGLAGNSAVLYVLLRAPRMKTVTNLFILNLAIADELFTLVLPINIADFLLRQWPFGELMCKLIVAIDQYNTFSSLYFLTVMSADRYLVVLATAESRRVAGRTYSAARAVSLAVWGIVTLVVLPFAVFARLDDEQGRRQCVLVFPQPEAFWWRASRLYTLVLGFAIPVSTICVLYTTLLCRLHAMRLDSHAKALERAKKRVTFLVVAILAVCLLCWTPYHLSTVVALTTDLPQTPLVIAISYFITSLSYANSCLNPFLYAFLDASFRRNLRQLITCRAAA
IEC-6 cytotox: kills IEC-6 intestinal cells in KLF5 counter-screen; IEC-6 cytotoxicity, luminescence viability; inhibition, % at 5 µM; 290,000 compounds, 0.78% hits; AID 1825;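 further: 0% = plate median of test compound wells and 100% = cytotoxic reference compound wells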
GPR7 antag conf: human GPR7 antagonism, confirmation assay. shares compounds with GPR7 antag. GPR7-expressing cells, calcium fluorescence antagonist mode. 2,400 compounds, 52% hits. inhibition, % at 4.4 µM; in the data active means inhibition above about 24%;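 further: stimulated with the GPR7 agonist NPW; 0% = agonist plus vehicle and 100% = vehicle alone without agonist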
MCHR1 antag: antagonizes human MCHR1, a GPR7 antagonist counter-screen | shares compounds with GPR7 antag | MCHR1-expressing cells, fluorescence antagonist assay | inhibition, % at 4.4 µM | 2,400 compounds, 62% hits;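 further: 0% = vehicle with agonist and 100% = vehicle without agonist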
Numbers without * were called inactive; · = not tested or not shown. Unless noted, no stated cut-off is given here; in the data, active means inhibition above about 22%; inactive means the rest.

SMILES	BaF3 tox	KLF5 inhibitor	Ba/F3 V617F tox	DNA FID counter	GPR7 antag	IEC-6 cytotox	GPR7 antag conf	MCHR1 antag
O=Cc1cn(Cc2ccc(Br)cc2)c2ccccc12	·	1	·	-15	-12	3	·	·
CCNc1cc(N2CCN(C)CC2)ccc1[N+](=O)[O-]	5	-6	3	5	-2	2	·	·
COC(=O)C(O)(c1ccc(N(C)C(=O)c2ccc(Cl)c(Cl)c2)cc1)C(F)(F)F (stereo not drawn)	11	1	0	-10	33*	-2	30*	-3
O=C(Nc1ccc(OC(=O)N2CCCC2)cc1)N1CCOCC1	4	7	0	-5	-16	0	·	·
Cc1nc2cc(C(F)(F)F)ccc2n1C1CCN(Cc2nnnn2Cc2ccc3c(c2)OCO3)CC1	6	-7	2	-4	9	2	·	·
CCOc1ccc(Cl)cc1CNCCc1ccc(F)cc1	5	-4	-1	16	33*	-8	30*	29*
Cc1nc2cc(C(F)(F)F)ccc2n1C1CCN(Cc2nnnn2Cc2cccs2)CC1	10	-18	6	-15	32*	8	47*	38*
